This is an account of results in PubChem BioAssay (NCATS).

Records with an inconclusive call do not appear. A call without a number means that no potency is given here. Active and inactive are the calls of the source. Unless noted, the call rests on the fitted dose curve; in most records, active means well fitted curve in the direction sought with a large enough effect; inconclusive means small, poorly fitted or top-dose-only effect, or another doubt; inactive means no such curve, though single readings can be large; an effect the other way counts as inactive or inconclusive. Where a SMILES comes first, the peptide text is derived from it. The star is where a group is joined. PhAc = O=C(Cc1ccccc1)*

Cytochrome P450 2D6 (Homo sapiens), sequence (P10635 whole entry, looked up): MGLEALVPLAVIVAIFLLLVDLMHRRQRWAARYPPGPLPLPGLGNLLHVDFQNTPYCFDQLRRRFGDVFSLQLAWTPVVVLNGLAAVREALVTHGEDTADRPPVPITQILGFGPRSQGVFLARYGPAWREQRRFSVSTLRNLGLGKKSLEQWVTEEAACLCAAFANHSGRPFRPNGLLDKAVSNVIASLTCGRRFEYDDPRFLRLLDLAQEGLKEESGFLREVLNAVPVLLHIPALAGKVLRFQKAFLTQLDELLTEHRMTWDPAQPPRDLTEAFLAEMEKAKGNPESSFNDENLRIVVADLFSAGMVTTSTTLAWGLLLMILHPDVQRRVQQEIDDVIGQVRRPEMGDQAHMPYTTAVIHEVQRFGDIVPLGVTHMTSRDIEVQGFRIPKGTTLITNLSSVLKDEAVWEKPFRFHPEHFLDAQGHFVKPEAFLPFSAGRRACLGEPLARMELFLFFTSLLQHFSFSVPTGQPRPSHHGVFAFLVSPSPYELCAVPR
Calcium and integrin-binding protein 1 (Homo sapiens), sequence (Q99828 whole entry, looked up): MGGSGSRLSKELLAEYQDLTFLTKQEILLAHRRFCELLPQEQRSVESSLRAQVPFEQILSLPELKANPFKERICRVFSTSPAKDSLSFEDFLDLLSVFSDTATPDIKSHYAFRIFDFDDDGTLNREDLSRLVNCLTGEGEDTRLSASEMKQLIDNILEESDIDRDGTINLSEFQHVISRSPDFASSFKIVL

The first assay addresses Calcium and integrin-binding protein 1 (Homo sapiens) (UniProt Q99828). Put plainly: Primary qHTS for Identification of Calcium Integrin Binding Protein 1 (CIB1) Competitor (AID 1508620).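 Further: GST tagged CIB1 binding a fluorescein labelled alphaIIb integrin peptide tracer; top concentration of the series differs between compounds.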 The following applies: CIB1-GST / FITC-alphaIIb peptide fluorescence polarization; series mostly up to 57.7 µM. The method, boiled down:
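CIB1-GST (1 uM final) and compound incubated 15 min at room temperature before adding FITC-alphaIIb peptide tracer (100 nM final). Competition for binding read by fluorescence polarization (ex 480, em 540) after another 15 min at room temperature.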
For orientation: Quantitative high-throughput screening tests each substance at several concentrations.
`COC(=O)Cn1nc(-c2cccc(OC)c2)c2ccccc21`: the Potency result is “inactive”.
Consider `COc1cc(Nc2nc3c(s2)CCCC3c2ccccc2)ccc1-n1cnc(C)c1` (centres undefined), for which the Potency entry was “inactive”.
With `Cc1cc(C(=O)N2Cc3cnn(C)c3Nc3ccccc32)ccc1CNC(=O)N1CCN(Cc2cc(O)cc(O)c2)CC1`, the Potency result was “inactive”.
In the case of `COc1cccc(CNc2ccc(S(=O)(=O)Nc3nc4ccccc4s3)cc2)c1O`, the Potency entry is “inactive”.
Same read-out and setting: the value for `O=C(O)Cn1nnc(-c2ccc(CN(CCCCOc3ccc(CN4CCCC4)cc3)CCc3ccccc3)cc2)n1` was “inactive”; that for `COc1cccc(C(=O)NCCNc2nc3cc(C)cc(C)c3cc2C#N)c1` was “inactive”; that for `CC[C@@H](Nc1c(Nc2cccc(C(=O)N(C)C)c2O)c(=O)c1=O)c1ccc(C)o1` was “inactive”.
On the same count and under the same terms, in the case of `O=C(c1c2ccccc2cc2ccccc12)N1CCC(N2CCC[C@@H](C(=O)N3CCOCC3)C2)CC1` it was “inactive”.
Same read-out and setting: the value for `Cc1ncc(NC(=O)c2ccc(CN3CCN(C)CC3)c(C(F)(F)F)c2)cc1Nc1nccc(-c2cccnc2)n1` was “inactive”; that for `FC(F)(F)Oc1ccc(-c2ccc3nnc(C(F)(F)F)n3c2)cc1` was “inactive”; that for `CC(CNS(=O)(=O)C(C)C)c1ccc(-c2ccc(C#N)cc2)cc1` (centres undefined) was “inactive”.
On to `Cc1nnc(-c2sc(NC(=O)[C@H](C(C)C)n3c(=O)[nH]c4ccccc4c3=O)nc2C)o1`, for which the Potency entry is “inactive”.
The same measure, in the same setting: the value for `FC(F)(F)c1nnc2c(Sc3ccccc3)nc3ccc(Cl)cc3n12` was “inactive”; that for `Cc1ccc(-c2c(-c3nn(C)c4ncnc(N5CCC(N6CCCCC6)C5)c34)cnn2C)cc1` (centres undefined) was “inactive”.
Turning to `COc1ccnc2[nH]cc(C(=O)C(=O)N3CCN(C(=O)c4ccccc4)CC3C)c12` (centres undefined), the Potency entry is “inactive”.
Same read-out and setting: in the case of `CCCCC(=O)N1c2ccccc2NC2=C(C(=O)CCC2)C1c1ccccc1Cl` (centres undefined) it was “inactive”; in that of `O=C(Nc1ccc(N2CCC(C(=O)N3CCOCC3)CC2)cc1)c1cnc(Oc2ccccc2)nc1`, “inactive”.
With `COc1ccc(NC(=O)c2ccc(-c3ccc(C(N)=O)cc3C)cc2)cc1N1CCN(C)CC1`, the Potency result is “inactive”.
Still for that read-out and setting: in the case of `Cc1occc1C(=O)n1ccnc1` it was “inactive”.
Take `CC1(C)CC=C(c2cnc3ccccc3c2)c2cc(C(=O)Nc3ccc(C(=O)O)cc3)ccc21`: the Potency result is “inactive”.
The same measure, in the same setting: in the case of `CCOC(=O)CNC(=O)[C@@H]1CCCN1C(=O)Cc1ccccc1` (PhAc-Pro-Gly-OEt) it was “inactive”.
On the same count and under the same terms, the value for `CC(C)(C)NS(=O)(=O)c1ccc(-c2ccc3[nH]nc(N)c3c2)cc1` was “inactive”.
The same measure, in the same setting: the value for `COc1ccc(N2CCN(CCCNC(=O)Cn3c(=O)c4cccn4c4c(C)ccnc43)CC2)cc1` was “inactive”; that for `CC[C@H](NC(=O)c1c(O)c(-c2ccccc2)nc2ccccc12)c1ccccc1` was “inactive”.
For `O=C(CCCCC1CCCCC1)N1CCC(c2cnc[nH]2)CC1`, the Potency entry is “inactive”.
As to `Fc1ccc(-c2c3cccc(C(F)(F)F)c3nn2Cc2ccc(F)cc2Cl)cc1`, the Potency result is “inactive”.
The same measure, in the same setting: the value for `COc1cnc(-n2cnc(C)n2)c2[nH]cc(C(=O)C(=O)N3CCN(C(=O)c4ccccc4)CC3)c12` was “inactive”; that for `NC(N)=NCCC[C@H](NC(=O)c1sccc1NS(=O)(=O)c1cccc2nsnc12)C(=O)O` was “inactive”; that for `O=C(Nc1cc(-c2ccccc2)nn1-c1ccccc1F)c1ccc([N+](=O)[O-])cc1` was “inactive”.
Take `CCNC(=O)C1CC(F)(c2ccc(CN3CCCC3)c(F)c2)C1` (centres undefined): the Potency entry was “inactive”.
For `COc1cnc(-c2ccc(Cn3c(CC(C)(C)C(=O)O)c(SC(C)(C)C)c4cc(OC[C@@H]5Cc6ccccc6N5C(C)=O)ccc43)cc2)nc1`, the Potency entry was “inactive”.
On the same count and under the same terms, in the case of `Cc1cc(OCCN2CCOCC2)nn1-c1ccc2ccccc2c1` it was “inactive”; in that of `CN1C(=O)N(c2cc(Cl)cc(Cl)c2)C(=O)[C@@]1(C)Cc1ccc(Br)cc1`, “inactive”.
Same read-out and setting: the value for `O=C(NC1Cc2ccccc2N(C[C@@H](O)CO)C1=O)c1cc2cc(Cl)sc2[nH]1` (some centres undefined) was “inactive”.
As to `CCc1nn(CCO)c(CC)c1Oc1cc(C#N)cc(C#N)c1`, the Potency entry was “inactive”.
As to `Cc1ccc(Nc2nnc(-c3ccc([N+](=O)[O-])cc3)o2)cc1Cl`, the Potency entry was “inactive”.
As for `Cc1cn(-c2cc(NC(=O)c3ccc(C)c(Nc4nccc(-c5cnccn5)n4)c3)cc(C(F)(F)F)c2)cn1`, the Potency result is “inactive”.
Still for that read-out and setting: the value for `CC(C)c1c(NC(=O)Nc2ccc(Cl)cc2)c(=O)n(-c2ccccc2)n1C` was “inactive”.

In the next assay the target is Cytochrome P450 2D6 (Homo sapiens) (UniProt P10635). Put plainly: Cytochrome P450 family 2 subfamily D member 6 (CYP2D6) small molecule antagonists: luciferase biochemical (cell-free) qHTS assay (AID 1645840; active means well fitted curve in the direction sought with a large enough effect in the repeat runs; an effect the other way counts as inactive or inconclusive; further: nearly all actives have a fitted effect of over 55% in size; further: potency means the concentration at half of the fitted maximal effect). The following applies: P450-Glo CYP2D6 enzyme, luciferin luminescence, 1 h; series mostly up to 57.4 µM. The method, boiled down:
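P450-Glo CYP2D6 system: proluciferin substrate converted by enzyme to luciferin, read by luminescence proportional to activity. Enzyme-substrate mix with compound 10 min at room temperature, then NADPH regeneration 1 h before detection reagent.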
For the molecule `COc1cc(Nc2nc3c(s2)CCCC3c2ccccc2)ccc1-n1cnc(C)c1` (centres undefined), the Potency is 0.275 µM (active).
Still for that read-out and setting: the value for `O=C(O)Cn1nnc(-c2ccc(CN(CCCCOc3ccc(CN4CCCC4)cc3)CCc3ccccc3)cc2)n1` was 12 µM (active); that for `Cc1ncc(NC(=O)c2ccc(CN3CCN(C)CC3)c(C(F)(F)F)c2)cc1Nc1nccc(-c2cccnc2)n1` was 10.7 µM (active); that for `FC(F)(F)Oc1ccc(-c2ccc3nnc(C(F)(F)F)n3c2)cc1` was “inactive”.
On the same count and under the same terms, in the case of `CC(CNS(=O)(=O)C(C)C)c1ccc(-c2ccc(C#N)cc2)cc1` (centres undefined) it was “inactive”.
The same measure, in the same setting: in the case of `FC(F)(F)c1nnc2c(Sc3ccccc3)nc3ccc(Cl)cc3n12` it was “inactive”.
For the molecule `COc1ccnc2[nH]cc(C(=O)C(=O)N3CCN(C(=O)c4ccccc4)CC3C)c12` (centres undefined), the Potency is 3.01 µM (active).
On the same count and under the same terms, in the case of `O=C(Nc1ccc(N2CCC(C(=O)N3CCOCC3)CC2)cc1)c1cnc(Oc2ccccc2)nc1` it was “inactive”.
The same measure, in the same setting: the value for `COc1ccc(NC(=O)c2ccc(-c3ccc(C(N)=O)cc3C)cc2)cc1N1CCN(C)CC1` was “inactive”; that for `Cc1occc1C(=O)n1ccnc1` was “inactive”.
The same measure, in the same setting: in the case of `CCOC(=O)CNC(=O)[C@@H]1CCCN1C(=O)Cc1ccccc1` (PhAc-Pro-Gly-OEt) it was “inactive”.
For `COc1ccc(N2CCN(CCCNC(=O)Cn3c(=O)c4cccn4c4c(C)ccnc43)CC2)cc1`, the Potency entry is “inactive”.
As for `O=C(CCCCC1CCCCC1)N1CCC(c2cnc[nH]2)CC1`, the Potency is 5.35 µM (active).
Still for that read-out and setting: the value for `Fc1ccc(-c2c3cccc(C(F)(F)F)c3nn2Cc2ccc(F)cc2Cl)cc1` was “inactive”; that for `COc1cnc(-n2cnc(C)n2)c2[nH]cc(C(=O)C(=O)N3CCN(C(=O)c4ccccc4)CC3)c12` was “inactive”; that for `NC(N)=NCCC[C@H](NC(=O)c1sccc1NS(=O)(=O)c1cccc2nsnc12)C(=O)O` was “inactive”.
On the same count and under the same terms, the value for `COc1cnc(-c2ccc(Cn3c(CC(C)(C)C(=O)O)c(SC(C)(C)C)c4cc(OC[C@@H]5Cc6ccccc6N5C(C)=O)ccc43)cc2)nc1` was “inactive”.
Regarding `Cc1cc(OCCN2CCOCC2)nn1-c1ccc2ccccc2c1`, the Potency was 5.35 µM (active).
Same read-out and setting: in the case of `CCc1nn(CCO)c(CC)c1Oc1cc(C#N)cc(C#N)c1` it was “inactive”; in that of `Cc1ccc(Nc2nnc(-c3ccc([N+](=O)[O-])cc3)o2)cc1Cl`, “inactive”; in that of `CC(C)c1c(NC(=O)Nc2ccc(Cl)cc2)c(=O)n(-c2ccccc2)n1C`, 12 µM (active).
